Screening data (PubChem BioAssay)
Compounds with a hit are over-represented: about 5.9% of the library has one in this group of screens.
Rtt109 Vps75 – inhibitors of C. albicans Rtt109/Vps75 HAT, primary screen, biochemical, ThioGlo CoA-SH fluorescence, plate reader; Histone acetyltransferase RTT109 (Candida albicans (strain SC5314 / ATCC MYA-2876)), …; purified Rtt109/Vps75, 4 h; inhibition, % at 34.9 µM; 330,000 tested, 0.16% active; AID 540336, 2011;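 active = inhibition of at least 50% in every replicate; inconclusive = best replicate reaches 50% inhibition but some replicates fall short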
Target sequence (Q5AAJ8 whole entry, looked up): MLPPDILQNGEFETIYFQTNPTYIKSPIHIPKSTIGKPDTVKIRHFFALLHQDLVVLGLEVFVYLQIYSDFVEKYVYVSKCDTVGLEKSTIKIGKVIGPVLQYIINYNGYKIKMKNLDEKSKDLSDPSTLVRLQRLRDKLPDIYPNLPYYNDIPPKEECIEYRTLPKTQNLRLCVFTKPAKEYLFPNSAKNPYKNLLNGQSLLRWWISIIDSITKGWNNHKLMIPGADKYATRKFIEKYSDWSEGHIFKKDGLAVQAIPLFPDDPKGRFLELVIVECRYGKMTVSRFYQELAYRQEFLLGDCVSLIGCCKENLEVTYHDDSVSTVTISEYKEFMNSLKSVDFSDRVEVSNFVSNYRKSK
rCAG RNA binder – binders of r(CAG) RNA repeats, primary screen, biochemical, fluorescence; 370,000 tested, 1.3% active; AID 651821, 2012; r(CAG) RNA repeat, TO-PRO-1 dye displacement fluorescence; inhibition, % at 3 µM;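 active = inhibition above the plate cutoff, the mean of all test compounds on that plate plus 3 SD, cut at about 35% in these data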;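 note: 0% = DMSO alone and 100% = 100 µM mitoxantrone as full dye displacement; higher means more dye released from RNA so lower well fluorescence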
ABHD5 PLIN5 PPI – ABHD5-PLIN5 interaction inhibitors, primary screen, cell lysate, split luciferase complementation, luminescence | Split G. princeps luciferase complementation, 4 h | inhibition, % at 4 µM | 360,000 tested, 0.78% active;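 active = inhibition above the mean inhibition across every tested compound plus 3 SD, cut at about 22% in these data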;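 note: 0% = DMSO only wells and the 100% control is not disclosed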
ALR H2O2 inh – inhibitors of human ALR sulfhydryl oxidase, primary screen, biochemical, H2O2 detection, HRP-luminol luminescence, single point; FAD-linked sulfhydryl oxidase ALR (Homo sapiens), P55789; purified ALR, DTT oxidation; inhibition, % (no concentration beside the values); 290,000 tested, 3.8% active; AID 485317, 2010;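 active = mean replicate inhibition above about 79%, with every replicate also reaching it, limit read from the data; inconclusive = only one of the two criteria met; inactive = mean below limit and not every replicate reaching it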
Target sequence (P55789 whole entry, looked up): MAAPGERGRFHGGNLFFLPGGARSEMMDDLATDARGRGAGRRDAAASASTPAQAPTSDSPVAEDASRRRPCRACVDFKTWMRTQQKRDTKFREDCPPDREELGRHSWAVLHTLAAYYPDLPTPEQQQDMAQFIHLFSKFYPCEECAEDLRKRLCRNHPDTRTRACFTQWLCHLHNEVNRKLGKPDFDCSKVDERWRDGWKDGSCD
LANA-H2B inh – blockers of LANA interaction with H2A/H2B – biochemical, FP readout, HTS, primary screen; cell-free LANA-H2A/H2B peptide, fluorescence polarization; inhibition, % (no concentration beside the values); 320,000 tested, 0.6% active; in the data active = inhibition mostly above about 10%, no sharp cut-off; inactive = mostly below about 6.7%
PRMT1 FP inh – PRMT1 methyltransferase inhibitors, primary screen, biochemical, fluorescence polarization | 370,000 tested, 1.3% active | recombinant PRMT1, activity-based probe fluorescence polarization | Protein arginine N-methyltransferase 1 (Homo sapiens), Q99873 | inhibition, % at 2.79 µM | AID 652257, 2013;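 active = inhibition above about 21% made by adding two undisclosed values, limit read from the data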
rCAG bind conf – small molecules binding CAG repeat RNA – biochemical, fluorescence, confirmation; inhibition, % at 3 µM; 4,300 tested, 70% active; r(CAG) RNA repeat, TO-PRO-1 dye displacement fluorescence; shares compounds with rCAG RNA binder;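 active = inhibition above a per-plate cutoff, the mean inhibition of sample wells plus 3 SD, cut at about 35% in these data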;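 note: loss of TO-PRO-1 fluorescence as compound displaces dye from 1x1 AA loop RNA; 0% = DMSO only wells and 100% = 100 µM mitoxantrone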
dCAG dye counter – displacement of TO-PRO-1 from CAG DNA duplex, counter-screen for rCAG RNA repeat binder project, biochemical, fluorescence, TO-PRO-1 dye, d(CAG) DNA oligo; 4,300 tested, 94% active; AID 652068, 2013; d(CAG) DNA oligo TO-PRO-1 dye displacement; shares compounds with rCAG RNA binder; inhibition, % at 3 µM;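 active = inhibition above its plate's cutoff, the mean test-well inhibition plus 3 SD, cut at about 4.8% in these data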;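 note: 0% = DNA dye mix with DMSO and 100% = 100 µM mitoxantrone; hits displace the dye from DNA and so lower well fluorescence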
The depositor's hits bear a star; ? = inconclusive; . = not tested or not shown.

SMILES	Rtt109 Vps75	rCAG RNA binder	ABHD5 PLIN5 PPI	ALR H2O2 inh	LANA-H2B inh	PRMT1 FP inh	rCAG bind conf	dCAG dye counter
CC(OC(=O)/C=C/c1ccco1)C(=O)NC1CCCCC1 (stereo not drawn)	.	8	3	.	.	6	.	.
COc1ccc2[nH]c3c(c2c1)CCN[C@]31C(=O)N(C)c2ccccc21	.	2	.	.	.	0	.	.
CCc1nnc(NS(=O)(=O)c2ccc(NC(=O)c3cc(Cl)ccc3Cl)cc2)s1	2	54*	-3	1	3	1	36*	11*
CCOc1cc(/C=N/N=C2/NC(=O)C(CC(=O)O)S2)ccc1OCc1ccccc1Cl (stereo not drawn)	5	64*	-5	98*	-3	5	46*	13*
CCNC(=O)C1(C)CCN(C(=O)c2c(-c3ccccc3)noc2C)C1 (stereo not drawn)	.	-1	-5	.	.	2	.	.
Cc1cccc(OCC(=O)N/N=C/c2sc(=O)n(Cc3cccc(C(=O)O)c3)c2Cl)c1	6	35*	-6	15	3	5	37*	10*
C=CCN(c1ccccc1)S(=O)(=O)c1cccc(C(=O)Nc2nnc(SCC)s2)c1	16	52*	5	67	1	-2	58*	17*
CCOc1cc(/C=N/N=C2/NC(=O)C(CC(=O)O)S2)ccc1OS(=O)(=O)c1ccc(C)cc1 (stereo not drawn)	3	56*	-3	.	.	7	36*	9.7*
COc1ccc2nc(NNC(=O)c3cc(=O)c4ccccc4o3)sc2c1	0	36*	-4	.	-2	22*	55*	19*
CC(=O)Oc1ccc(/C=C(\NC(=O)c2cccc(Br)c2)C(=O)Nc2ccc(C(=O)O)cc2)cc1	-4	50*	3	50	3	7	27	6.4*
CCOC(=O)CC(=O)CSc1nc2c(sc(=S)n2-c2ccc(OCC)cc2)c(=O)[nH]1	9	61*	13	96*	-3	3	53*	19*
C[C@@H]1COc2cc(Br)ccc2S(=O)(=O)N1Cc1cn(Cc2ccc(Br)cc2)nn1	.	7	.	.	.	0	.	.
Cc1ccc(S(=O)(=O)N2[C@@H](c3cccc(Cl)c3)C(C(=O)O)=CC[C@H]2c2ccc(C(C)C)cc2)cc1	2	85*	-12	10	0	2	80*	45*
O=S(=O)(O)c1cccc(N=Nc2c(O)ccc3ccccc23)c1	-2	38*	14	-25	0	0	36*	9.7*
COC(=O)c1ccc(CSc2nc3scc(-c4cccs4)c3c(=O)[nH]2)o1	5	35*	-1	-14	-2	5	32	14*
CCCOc1ccc(C(CC(=O)O)NC(=O)c2sc3ccccc3c2Cl)cc1 (stereo not drawn)	7	53*	-2	18	-4	7	42*	9.9*
Cc1ccc(-n2c(SCC(=O)Nc3ccc(S(=O)(=O)Nc4cc(C)nc(C)n4)cc3)nnc2-c2cccs2)cc1	.	43*	.	.	.	5	42*	11*
CCOc1ccc(C(CC(=O)O)NC(=O)c2sc3ccccc3c2Cl)cc1 (stereo not drawn)	-1	29	0	-5	4	-1	.	.
O=C(Nc1ccccc1C(=O)O)c1cccc(NS(=O)(=O)c2ccc(Br)cc2)c1	8	81*	-2	13	1	2	68*	26*
N#C/C(=C\c1ccc(-c2ccc(F)cc2)o1)C(=O)Nc1nc(-c2cccs2)cs1	1	36*	-4	-4	2	-4	22	11*
C(/C=C\c1ccco1)=NN1CCN(Cc2cccc3ccccc23)CC1	.	6	.	.	.	6	.	.
O=C(CSc1nnc(-c2ccco2)c(-c2ccco2)n1)Nc1ccccc1	14	60*	26*	99*	3	48*	28	15*
CCOC(=O)c1sc(N2C(=O)C(O)=C(C(=O)c3ccco3)C2c2cccc([N+](=O)[O-])c2)nc1C (stereo not drawn)	33	70*	0	91*	2	3	82*	50*
COc1cccc(CNC(=O)CCC2CCCN(C(=O)CCn3cncn3)C2)c1 (stereo not drawn)	1	-2	1	.	.	-1	.	.
C[C@H](O)[C@@H]1C(=O)N2CCc3ccc(N4CCN(C)CC4)cc3[C@@H]2C[C@@H]1N(C)C(=O)c1cccnc1	.	-1	-6	.	.	-1	.	.
SMILES	Rtt109 Vps75	rCAG RNA binder	ABHD5 PLIN5 PPI	ALR H2O2 inh	LANA-H2B inh	PRMT1 FP inh	rCAG bind conf	dCAG dye counter
CCCSc1nc(O)c(C(c2ccc(OC)c(O)c2)c2c(O)nc(SCCC)n(C)c2=O)c(=O)n1C	-7	46*	4	60	2	15	40*	13*
Cc1nn(-c2ccccc2)c(Cl)c1/C=N/Nc1ccc(S(=O)(=O)Nc2ccccc2C(=O)O)cc1[N+](=O)[O-]	-5	52*	0	3	4	-1	92*	65*
COc1cc(C#Cc2c(-c3cncn3C)n(C)c3ccc(-c4cnc(N5CCOCC5)nc4)cc23)cc(OC)c1	13	7	3	-3	-2	1	.	.
CCOc1ccc(N=Cc2ccc(N(C)C)cc2)c(O)c1	.	.	-4	.	.	.	.	.
COc1ccc2[nH]cc(CC(=O)O)c2c1	4	3	11	4	-3	8	.	.
COc1ccc(CNc2cccc3[nH]c(C(F)(F)F)nc23)cc1OC	.	44*	-2	0	-2	1	13	9.4*
NS(=O)(=O)c1ccc(Nc2nc(-c3ccc4ccccc4c3)cs2)cc1	-4	52*	13	-5	-8	21	36*	20*
CN(C)c1cccc(-c2cnc(N3CCC(C(N)=O)CC3)s2)c1	.	.	.	.	.	3	.	.
Cn1c(SCC(=O)N2c3ccccc3Sc3ccccc32)nc2ccccc21	6	3	3	.	-1	2	.	.
